Only some compounds are listed: those with a hit (about 8.1% of all), similar ones and a draw of the others.
KB-3-1 tox = KB-3-1 parental cell cytotoxicity. Potency, µM (doses to about 46.1 µM), actives largely listed as cytotoxic. KB-3-1 viability, CellTiter-Glo ATP luminescence, 72 h. AID 1347075. 1.4% of 400,000 active; also: % is scaled to controls: 0 for no effect and ±100 for the full control effect; nearly all actives have a fitted effect of over 60% in size
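Parental KB-3-1 viability, qHTS format: 72 h compound exposure, 37 °C; CellTiter-Glo; media-only wells and DMSO plates as controls; concentration-effect fits on corrected data.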
KB-V1 MDR tox = kills drug-selected multidrug resistant KB-V1 cells | Potency, µM (titrated, usually from 46.1 µM), usual class: cytotoxic | 3.4% of 400,000 active | AID 1347076 | KB-V1 MDR cells viability, CellTiter-Glo, 72 h; also: % is scaled to controls: 0 for no effect and ±100 for the full control effect; nearly all actives have a fitted effect of over 60% in size
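KB-V1, DMEM (no phenol red) + 10% FBS; cpd pin-transferred, titration series; 72 h, 37 degrees C; CellTiter-Glo, luminescence. Data normalized, curve-fit.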
ELG1 repair inh = blocks ELG1-dependent DNA repair in HEK293T cells. HEK293T ELG1-luciferase reporter, luminescence, 16 h; DNA damage induced by 5-fluorouridine. Potency, µM (highest dose often 46.1 µM), for inactives: at the highest dose activity change, negative = inhibition, actives largely listed as inhibitors. 2.3% of 330,000 active. AID 504467; also: % is scaled to controls: 0 for no effect and ±100 for the full control effect; nearly all actives have a fitted effect of over 55% in size
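Quantitative HTS, concentration-response format. 2,000 cells/well co-treated with 5-fluorouridine and compound, 16 hr in 5% CO2 at 37 °C; ONE-Glo luminescence read after 30 min.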
SW480 rereplic = inducers of DNA re-replication in SW480 colon cancer cells; 1.8% of 340,000 active; Potency, µM (highest dose often 46.1 µM), for the others: at the highest dose re-replication activation, usual class: activators; SW480 DNA re-replication, Hoechst DNA content imaging, 48 h; also: % of control where 0% means no effect; nearly all actives have a fitted effect of over 55% in size
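Quantitative HTS format with DMSO vehicle controls; 48 hr drug incubation at 37 C, then 40 min Hoechst staining and scanning imager measurement at 405 nm excitation.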
MCF10A rereplic = induces DNA re-replication in MCF 10a normal breast cells. 2.9% of 350,000 active. MCF 10A DNA re-replication, Hoechst nuclear intensity, 48 h. AID 624296. Potency, µM (titrated, usually from 46.1 µM), without a hit: top-dose activity, positive = re-replication, usual class: activators; also: % of control where 0% means no effect; nearly all actives have a fitted effect of over 50% in size
ELG1 FLuc counter = luciferase inhibition in cell-free luciferin readout for ELG1 hits; shares compounds with ELG1 repair inh; cell-free firefly luciferase luminescence counter-screen, ViewLux; Potency, µM (titrated, usually from 46.1 µM), inactives show at the top dose activity change, negative = inhibition, usual class: inhibitors; 3% of 350 active; AID 624247; also: % is scaled to controls: 0 for no effect and ±100 for the full control effect
ELG1 Luc conf = inhibits ELG1-dependent DNA repair in HEK293T cells, confirmed | shares compounds with ELG1 repair inh | HEK293T ELG1-luciferase levels, luminescence; cells co-treated with 5-fluorouridine | Potency, µM (titrated, usually from 46.1 µM), inactives show at the top dose activity change, negative = inhibition, hits mostly inhibitors | 68% of 670 active | AID 624248; also: % is scaled to controls: 0 for no effect and ±100 for the full control effect; nearly all actives have a fitted effect of over 55% in size
ELG1 MMS Luc = MMS-stimulated human ELG1 repair inhibition, confirmed; shares compounds with ELG1 repair inh; Potency, µM (titrated, usually from 46.1 µM), inactives show at the highest dose activity change, negative = inhibition, hits mostly inhibitors; AID 624249; 53% of 670 active; HEK293T luciferase-tagged ELG1 level, MMS stimulated; also: % is scaled to controls: 0 for no effect and ±100 for the full control effect; nearly all actives have a fitted effect of over 60% in size
ELG1 5FU viab = confirmation of ELG1 repair inhibitors: viability with 5FU | shares compounds with ELG1 repair inh | cell viability with 5-FU, ELG1-dependent repair | 670 tested, under 10 active | Potency, µM (top dose mostly 46.1 µM), inactives show at the top dose activity change, negative = viability loss, most hits filed as cytotoxic;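 also: ELG1-luc HEK293T cells cotreated with 5-fluorouridine at 10 µM final; viability measured 16 h after compound addition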
ELG1 MMS viab = confirmation of ELG1 repair inhibitors: viability with MMS; shares compounds with ELG1 repair inh; Potency, µM (top dose mostly 46.1 µM), for the others: top-dose activity change, negative = viability loss, hits mostly cytotoxic; 33% of 670 active; Cell viability with MMS, ELG1-dependent DNA repair; AID 624251;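 also: ELG1-luc HEK293T cells co-treated with 10 µM MMS; viability read 16 h after compound addition; % is scaled to controls: 0 for no effect and ±100 for the full control effect; nearly all actives have a fitted effect of over 60% in size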
ELG1 unstim viab = affects unstimulated cell viability, ELG1 hit counter-screen; shares compounds with ELG1 repair inh; cell viability counter-screen, unstimulated, luminescence; Potency, µM (series often up to 45.9 µM), without a hit: top-dose activity change, negative = loss of viability, actives largely listed as cytotoxic; 8% of 900 active;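 also: compound exposure lasted 16 hours before reading; % is scaled to controls: 0 for no effect and ±100 for the full control effect; nearly all actives have a fitted effect of over 55% in size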
FLuc biochem = firefly luciferase inhibition counter-screen; shares compounds with ELG1 repair inh; purified firefly luciferase, luminescence counter-screen; Potency, µM (doses to about 57.5 µM), without a hit: top-dose activity, negative = inhibition, actives largely listed as inhibitors; 10% of 350 active; AID 624253; also: % is scaled to controls: 0 for no effect and ±100 for the full control effect
* marks the source's active call; other numbers are inactive results; i = inactive; ? = inconclusive; nt = no result given; ! = not confirmed by another sample; [ ] = another dose, or the depositor's remark. Calls follow the shape of the dose curve; as a rule, active = well fitted curve in the direction sought with a large enough effect; inconclusive = small, poorly fitted or top-dose-only effect, or another doubt; inactive = no such curve, though single readings can be large; an effect the other way counts as inactive or inconclusive. Potency is read from the fitted curve at half-maximal effect.

SMILES	KB-3-1 tox	KB-V1 MDR tox	ELG1 repair inh	SW480 rereplic	MCF10A rereplic	ELG1 Luc conf	ELG1 MMS Luc	ELG1 5FU viab	ELG1 MMS viab	ELG1 unstim viab	others
CN1CCN(NC(=O)c2ccc(Cl)cc2Cl)CC1	i	i	29.5%	4.3%	2.4%	nt	nt	nt	nt	nt
CCOC(=O)C1CCN(c2cc3c(cc2NC(=O)c2cc(OC)ccc2Br)n(C)c(=O)n3C)CC1	i	i	?	?	9.0%	nt	nt	nt	nt	nt
O=C(COC(=O)c1ccccc1C(F)(F)F)NC(=O)NCc1ccco1	i	?	0.0%	-0.9%	2.2%	nt	nt	nt	nt	nt
CC(=O)N1CCN(C(=O)CN2C(=O)NC(C)(c3ccc4ccccc4c3)C2=O)CC1 (configuration not stated)	i	i	4.2%	-2.6%	-3.7%	nt	nt	nt	nt	nt
COc1ccc(OCC(=O)Nc2ccc(-c3nc4cc(C)c(C)cc4o3)cc2)cc1	nt	nt	nt	nt	nt	nt	nt	nt	nt	?	ELG1 FLuc counter=57.1%;FLuc biochem=15µM*!
COC(=O)CSc1nc(SC)nc2c1sc1nc(-c3ccco3)c3c(c12)CC(C)(C)OC3	i	i	nt	-2.2%	1.3%	nt	nt	nt	nt	nt
CCCCN1C[C@H](c2ccc(OC)cc2)[C@@H](CC(=O)Nc2ccc(Br)cc2)C1=O	i	?	nt	nt	nt	nt	nt	nt	nt	nt
c1ccc(SCc2cn(C[C@H]3CC[C@@H]([C@@H]4CC[C@H](Cn5cc(CSc6ccccc6)nn5)O4)O3)nn2)cc1	i	i	2.06µM*	-14.7%	10.8%	28.1µM*	28.1µM*	?	11.7%	-20.7%
COc1ccc(CCNC(=O)CN(c2ccc(C)cc2)S(=O)(=O)c2c(C)noc2C)cc1OC	i	i	-8.7%	-1.9%	-4.8%	nt	nt	nt	nt	nt
O=C(N/N=C/c1cccnc1)c1ccccc1Br	i	i	2.4%	2.4%	-4.1%	nt	nt	nt	nt	nt
Cc1nc2nc(Cc3ccccc3)[nH]n2c(=O)c1Cl	i	i	-2.4%	-8.2%	1.4%	nt	nt	nt	nt	nt
COc1ccc(N2CCN(C(=O)CN3CCN(c4nc(-c5ccc(F)cc5)cs4)CC3)CC2)cc1	23.1µM*	?	2.06µM*	?	?	14.1µM*	3.97µM*	-16.0%	4.45µM*	?
Cc1cccc(C(=O)OCC(=O)c2c(N)n(CC(C)C)c(=O)n(C)c2=O)c1[N+](=O)[O-]	i	i	4.47µM*	?	5.9%	12.5µM*	7.05µM*	3.2%	6.28µM*	?
Cc1ccc(C(C)(C)C)cc1S(=O)(=O)Nc1ncnc2sccc12	i	i	-3.9%	-3.0%	-3.4%	nt	nt	nt	nt	nt
O=C(COc1ccccc1F)Nc1ccc(-c2nc3ccccc3s2)cc1	nt	nt	nt	nt	nt	nt	nt	nt	nt	-15.7%	ELG1 FLuc counter=69.2%;FLuc biochem=?
CCOc1ccc(NC(=O)c2nc(S(=O)(=O)Cc3ccccc3C)ncc2Cl)cc1	?	i	nt	nt	nt	nt	nt	nt	nt	nt
COc1ccc(-c2ccc3c(=O)cc(-c4ccsc4)oc3c2)cn1	i	i	-19.7%	?	?	nt	nt	nt	nt	nt
CCc1ccc(-c2nc(CN3CCCC(C(=O)NCc4ccc(C)cc4)C3)c(C)o2)cc1 (configuration not stated)	i	i	nt	nt	nt	nt	nt	nt	nt	nt
c1ccc2c(c1)CCN(c1nc(CN3CCOCC3)nc3sc4c(c13)CCCC4)C2	?	?	10.3µM*	-3.9%	?	9.97µM*	?	?	-19.3%	-20.4%	ELG1 FLuc counter=-10.5%;FLuc biochem=-1.7%
COc1ccc(OC[C@@H](O)CNC(=O)c2cccc3c2C(=O)c2ccc(-c4ccc(F)cc4OCc4ccccc4)cc2S3(=O)=O)cc1	i	i	2.31µM*	-0.2%	19.2%	3.15µM*	4.8%	?	?	0.4%
COc1ccc(-c2nn(-c3ccccc3)cc2/C=C/C(=O)N2CCOCC2)cc1OC	i	i	1.46µM*	-1.3%	-12.7%	1.41µM*	-16.4%	?	-10.5%	?
Cc1ccc2cc(C)c3nnc(SCC(=O)c4cccs4)n3c2c1C	i	i	-5.8%	-3.0%	-2.5%	nt	nt	nt	nt	nt
Cc1ccc(C(=O)Cn2c3c(sc2=N)CCCC3)cc1	nt	nt	nt	nt	nt	nt	nt	nt	nt	?	ELG1 FLuc counter=-1.8%;FLuc biochem=0.092µM*
O=C(Oc1c(-c2ccccc2)c(=O)n2c3c(cccc13)CC2)c1ccccc1	?	?	?	-3.0%	?	nt	nt	nt	nt	nt
CN(C(=O)c1cc(S(=O)(=O)N2CCCCC2)c[nH]1)C1CCCCC1	i	i	-11.6%	-12.2%	-5.4%	nt	nt	nt	nt	nt
CCN1C(=O)[C@@H]2[C@@H](c3ccc(-c4ccc(Cl)c(Cl)c4)cc3)N3CCC[C@@]3(C(=O)OC)[C@@H]2C1=O	i	?	2.31µM*	4.3%	17.6%	6.28µM*	8.88µM*	?	9.96µM*	?
Cc1ccc(-c2csc3ncnc(N4CCN(C(=O)c5ccccc5)CC4)c23)cc1	?	?	18.4µM*	1.0%[9.22 µM]	?	15.8µM*	25µM*	?	?	?	ELG1 FLuc counter=?;FLuc biochem=1.2%
CCc1cccc(NC(=O)Cn2cc(C=O)c3ccccc32)c1	?	20.6µM*	3.66µM*	0.6%	3.0%	?	2.5µM*	0.9%	2.81µM*	-17.9%
